From PubChem BioAssay (Tox21) come the findings set out here.

Assay [1] can be described thus: A CellTox Green Cytotoxicity Assay to monitor cytotoxicity in HepG2 cells - 8 hour (AID 1224890). Also: nearly all actives have a fitted effect of over 45% in size. Put shortly:
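HepG2 cells were seeded together with the CellTox Green dye at 600 cells/well, left 5 h at 37 C/5% CO2, then given compounds in DMSO. Fluorescence from dye bound to dead-cell DNA was read repeatedly over 40 h of treatment at 37 C.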

A short description of assay [2]: qHTS assay to identify small molecule antagonists of the estrogen receptor alpha (ER-alpha) signaling pathway using the BG1 cell line in the presence of 0.1 nM 17-beta-estradiol - cell viability counter screen (AID 1259241). Also: nearly all actives have a fitted effect of over 40% in size. Put shortly: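 CellTiter-Fluor read (30 min, 37C) on ER-alpha/ERE-luc VM7Luc4E2 cells; 22 hr compound treatment; agonist 0.1 nM E2 final; same-well multiplex.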

A short description of assay [3]: qHTS assay to identify small molecule antagonists of the androgen receptor (AR) signaling pathway using the MDA cell line in the presence of 0.5 nM R1881 - cell viability counter screen (AID 1259242). Also: nearly all actives have a fitted effect of over 45% in size. Put shortly: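 MDA-kb2 cells (human breast carcinoma, stably carrying MMTV-luciferase reporter) were exposed to compounds with 0.5 nM R1881 (final) for 16 hr at 37C, 0% CO2; viability then read as live-cell protease fluorescence (CellTiter-Fluor, 30 min) in the same wells.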

The target of assay [4] is Estrogen receptor (Homo sapiens) (UniProt P03372). Briefly: qHTS assay to identify small molecule antagonists of the estrogen receptor alpha (ER-alpha) signaling pathway using the BG1 cell line in the presence of 0.1 nM 17-beta-estradiol (AID 1259244). Also: nearly all actives have a fitted effect of over 50% in size. Put shortly: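 VM7Luc4E2 cells (endogenous full-length ER-alpha, stable 4xERE-luciferase) were grown 5 days in phenol red-free medium with charcoal-stripped FBS, then exposed 22 h at 37C to compounds plus 0.1 nM (final) 17beta-estradiol; ONE-Glo luminescence read-out.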

The nature of assay [5]: qHTS assay to identify small molecule HDAC inhibitors (AID 1259364). Also: nearly all actives have a fitted effect of over 45% in size. Also: potency is read from the fitted curve at half-maximal effect. Put shortly:
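Wild-type HCT-116 cells were plated overnight, exposed to compounds for 2 h at 37 °C, then given HDAC-Glo class I/II luminogenic reagent for 30 min at room temperature before luminescence was read.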

Assay [6] is described as follows: qHTS assay to identify small molecule HDAC inhibitors - cell viability counter screen (AID 1259365). Also: series mostly up to about 92 µM; nearly all actives have a fitted effect of over 50% in size. Put shortly: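 To flag cytotoxic hits, 1,500 wild-type HCT-116 cells per well, plated the day before, receive test compounds for 2hr at 37 C before CellTiter-Glo reagent and a luminescence read.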
Assay [7] in a line: qHTS assay to identify small molecule agonists of the sonic hedgehog signaling (Shh) pathway - cell viability counter screen (AID 1259366). Also: nearly all actives have a fitted effect of over 50% in size. Also: potency is read from the fitted curve at half-maximal effect. Put shortly:
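Fluorescence from CellTiter-Fluor reports live cells in this counter screen. NIH/3T3-derived Gli1-Luc reporter cells receive test compounds for 24hr at 37C; reagent goes in at 23hr.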

The nature of assay [8]: qHTS assay to identify small molecule antagonists of the sonic hedgehog signaling (Shh) pathway - cell viability counter screen (AID 1259367). Also: nearly all actives have a fitted effect of over 55% in size. Also: potency is read from the fitted curve at half-maximal effect. Put shortly: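 NIH/3T3-derived Gli1-Luc reporter cells (2,000 per well) rested 4 hr at 37 C, then received DMSO compounds plus conditioned medium. After 23 hr of treatment, CellTiter-Fluor was added for 1 hr at 37C and fluorescence read.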

Assay [9] in a line: qHTS assay to identify small molecule agonists of the sonic hedgehog signaling (Shh) pathway (AID 1259368; calls by dose curve; also: series mostly up to about 92 µM; nearly all actives have a fitted effect of over 15% in size). Put shortly: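 NIH/3T3-derived 3T3Gli1-Luc cells carrying a stably integrated Gli1 response element–firefly luciferase reporter were plated, left 4 hr at 37 C, then given compounds in DMSO for 24 hr. Luminescence was read 30 min after adding luciferase reagent.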
Assay [10] can be described thus: qHTS assay to identify small molecule antagonists of the sonic hedgehog signaling (Shh) pathway (AID 1259369; calls by dose curve; also: nearly all actives have a fitted effect of over 45% in size; also: potency is read from the fitted curve at half-maximal effect). Put shortly: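 NIH/3T3-derived 3T3Gli1-Luc cells with stably integrated Gli1-Luc reporter were preincubated 4hr at 37 C, then given compounds in DMSO plus Shh conditioned medium and incubated 24hr. Firefly luciferase luminescence read after 30min reagent at room temperature.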

Assay [11] has as its target Estrogen receptor beta (Homo sapiens) (UniProt Q92731). As to the kind of experiment: qHTS assay to identify small molecule agonists of the estrogen receptor beta (ER-beta) signaling pathway (AID 1259377; active = well fitted activation curve with a large enough effect in the signal ratio in the repeat runs, not every such curve was filed as active; the % refers to the signal ratio; also: potency is read from the fitted curve at half-maximal effect). Put shortly: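 Screening used GripTite ER-beta-UAS-bla cells held in 2% charcoal-stripped FBS medium. After overnight (16 hr) compound incubation at 37C, beta-lactamase activity was detected with a FRET substrate by fluorescence.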

For assay [12] the target is unchanged. As to the kind of experiment: qHTS assay to identify small molecule antagonists of the estrogen receptor beta (ER-beta) signaling pathway (AID 1259378; active = well fitted inhibition curve with a large enough effect in the signal ratio in the repeat runs, not every such curve was filed as active; the % refers to the signal ratio). Put shortly: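 ER-beta-UAS-bla HEK293T (GripTite) cells in 2% charcoal-stripped FBS medium were preincubated 6 hr at 37C, dosed with compound, then stimulated with 1 nM E2 (final) for 16 hr; beta-lactamase reporter read by B/G FRET fluorescence after 2 hr substrate loading.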

Assay [13] is described as follows: qHTS assay to identify small molecule agonists of the androgen receptor (AR) signaling pathway in the presence of an antagonist - cell viability counter screen (AID 1259379). Also: nearly all actives have a fitted effect of over 25% in size. Also: potency is read from the fitted curve at half-maximal effect. Put shortly: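 MDA-kb2 human breast carcinoma cells (stable MMTV-luciferase, AR/GR responsive) were seeded 3,000 cells/well, pre-incubated 5 hr at 37C without CO2, then given 3.0uM nilutamide and compounds at 15 concentrations for 16 hr. Viability was read by CellTiter-Fluor fluorescence.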

Assay [14] in a line: qHTS assay to identify small molecule agonists of the estrogen receptor beta (ER-beta) signaling pathway - cell viability counter screen (AID 1259380). Also: nearly all actives have a fitted effect of over 30% in size. Put shortly:
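ER-beta-UAS-bla HEK293T cells in medium with 2% charcoal-stripped FBS were preincubated 6 hr at 37C, dosed with compound in DMSO for 16 hr, then after the bla read, CellTiter-Glo was added for 30 min at room temperature; luminescence recorded.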

Assay [15] is described as follows: qHTS assay to identify small molecule antagonists of the estrogen receptor beta (ER-beta) signaling pathway - cell viability counter screen (AID 1259382). Also: series mostly up to about 92 µM; nearly all actives have a fitted effect of over 55% in size. Put shortly:
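ER-beta-UAS-bla HEK293T cells (2,000/well, 2% charcoal-stripped FBS) were pre-incubated 6 hr at 37C, then given compound plus 1nM final 17-beta-estradiol for 16 hr. Viability was read in the same wells by CellTiter-Glo luminescence after 30 min at room temperature.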

The target in assay [16] is Estrogen receptor (Homo sapiens) (UniProt P03372). Briefly: qHTS assay to identify small molecule agonists of the estrogen receptor alpha (ER-alpha) signaling pathway in the presence of an antagonist (AID 1259383; calls by dose curve; also: nearly all actives have a fitted effect of over 15% in size; also: potency is read from the fitted curve at half-maximal effect; as to activation: top concentration of the series differs between compounds). Put shortly: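 VM7Luc4E2 cells (endogenous full-length ER-alpha, 4×ERE-luciferase) were precultured 5 days in phenol red-free medium with 10% charcoal-stripped FBS, given 10.0nM ICI-182,780 (final), then treated with compounds at 15 concentrations for 22hr at 37C; luminescence read with ONE-Glo.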

Assay [17] is described as follows: qHTS assay to identify small molecule agonists or antagonists of the thyroid stimulating hormone receptor (TSHR) signaling pathway - wild type cell line counter screen (AID 1259384; calls by dose curve). Put shortly: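 Wild-type HEK293 cells were plated 18 h at 37 C/5% CO2, pin-dosed with compound plus Ro20-1724 medium, held 30 min at room temperature, then given cAMP-d2 and anti-cAMP-cryptate; fluorescence was read after 1 h. Fifteen concentrations, triplicate.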

Assay [18] has as its target Thyrotropin receptor (Homo sapiens) (UniProt P16473). As to the kind of experiment: qHTS assay to identify small molecule antagonists of the thyroid stimulating hormone receptor (TSHR) signaling pathway (AID 1259385; calls by dose curve; also: nearly all actives have a fitted effect of over 20% in size). Put shortly: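 TSHR-HEK293 cells were plated and held 18 h at 37C/5% CO2, then given compound plus Ro20-1724 and stimulated with TSH at 1.5 ng/mL final. After 30 min at room temperature, cAMP was detected with cAMP-d2/anti-cAMP-cryptate (1 h) by fluorescence.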

Assay [19] has as its target Androgen receptor (Homo sapiens) (UniProt P10275). Briefly: qHTS assay to identify small molecule antagonists of the androgen receptor (AR) signaling pathway using the MDA cell line in the presence of 0.5 nM R1881 (AID 1259243). Also: nearly all actives have a fitted effect of over 50% in size. Put shortly: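 MDA-kb2 human breast carcinoma cells carrying an MMTV-luciferase reporter (AR- and GR-responsive) were plated, rested 5 hr at 37C, dosed with compounds, then stimulated with 0.5 nM R1881 (final) for 16 hr; luminescence was read after ONE-Glo.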

Assay [20] in a line: qHTS assay to identify small molecule phospholipidosis (PLD) inducers (AID 1259344; active = well fitted curve in the direction sought with a large enough effect; an effect the other way counts as inactive or inconclusive). Put shortly: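 HepG2 cells on collagen I, attached 4 h at 37 C, were co-treated with compound and LipidTOX Red dye for 24 h at 37 C, then fixed with paraformaldehyde plus Hoechst 33342 and imaged by high-content microscopy for phospholipid accumulation.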

Values joined by “and” are separate entries in the source; they are usually repeats but may differ in a detail not shown here. Equal values may be shown once. Results filed as inconclusive are left out. A structure can be active in one record and inactive in another. Active and inactive are the calls of the source. Unless noted, calls follow the shape of the dose curve; as a rule, active = well fitted curve in the direction sought with a large enough effect in the repeat runs; inconclusive = weak or mixed curves; inactive = no such curve, though single readings can be large; an effect the other way counts as inactive or inconclusive.

Estrogen receptor (Homo sapiens), sequence (P03372 whole entry, looked up): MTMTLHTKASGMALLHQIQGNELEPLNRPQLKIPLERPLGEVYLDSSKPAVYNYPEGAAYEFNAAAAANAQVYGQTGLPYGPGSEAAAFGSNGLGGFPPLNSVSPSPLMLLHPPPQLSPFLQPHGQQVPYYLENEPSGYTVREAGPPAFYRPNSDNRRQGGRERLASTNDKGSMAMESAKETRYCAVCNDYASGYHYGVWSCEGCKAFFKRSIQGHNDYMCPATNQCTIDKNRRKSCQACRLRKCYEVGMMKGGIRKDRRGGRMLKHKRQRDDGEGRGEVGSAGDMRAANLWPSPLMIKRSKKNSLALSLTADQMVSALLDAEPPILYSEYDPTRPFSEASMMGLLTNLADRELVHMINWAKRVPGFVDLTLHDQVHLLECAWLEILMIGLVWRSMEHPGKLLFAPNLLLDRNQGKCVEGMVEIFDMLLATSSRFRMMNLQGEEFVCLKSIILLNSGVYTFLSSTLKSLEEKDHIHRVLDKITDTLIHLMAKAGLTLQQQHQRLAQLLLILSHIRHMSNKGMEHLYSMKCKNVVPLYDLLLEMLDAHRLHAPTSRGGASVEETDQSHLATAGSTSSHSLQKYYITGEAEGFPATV
Thyrotropin receptor (Homo sapiens), sequence (P16473 whole entry, looked up): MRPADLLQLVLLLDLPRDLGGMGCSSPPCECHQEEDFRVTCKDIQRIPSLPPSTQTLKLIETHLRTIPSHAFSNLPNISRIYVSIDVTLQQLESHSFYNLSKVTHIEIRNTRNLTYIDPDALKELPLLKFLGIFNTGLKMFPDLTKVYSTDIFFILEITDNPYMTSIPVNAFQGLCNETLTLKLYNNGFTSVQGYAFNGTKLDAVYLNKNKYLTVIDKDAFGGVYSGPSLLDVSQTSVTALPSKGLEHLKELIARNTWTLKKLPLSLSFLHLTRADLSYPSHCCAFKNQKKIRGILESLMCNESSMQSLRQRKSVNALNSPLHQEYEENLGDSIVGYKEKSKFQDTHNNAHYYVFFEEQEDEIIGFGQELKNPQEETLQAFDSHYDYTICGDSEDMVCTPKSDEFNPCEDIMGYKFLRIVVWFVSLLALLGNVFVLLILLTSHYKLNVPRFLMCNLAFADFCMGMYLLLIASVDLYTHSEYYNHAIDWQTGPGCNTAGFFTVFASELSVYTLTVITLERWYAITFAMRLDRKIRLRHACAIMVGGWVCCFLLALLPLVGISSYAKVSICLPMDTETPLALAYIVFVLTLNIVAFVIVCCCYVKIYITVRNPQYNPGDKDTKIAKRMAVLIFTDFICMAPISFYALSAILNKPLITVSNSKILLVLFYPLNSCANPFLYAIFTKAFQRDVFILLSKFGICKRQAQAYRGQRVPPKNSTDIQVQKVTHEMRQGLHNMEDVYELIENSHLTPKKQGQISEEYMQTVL
Estrogen receptor beta (Homo sapiens), sequence (Q92731 whole entry, looked up): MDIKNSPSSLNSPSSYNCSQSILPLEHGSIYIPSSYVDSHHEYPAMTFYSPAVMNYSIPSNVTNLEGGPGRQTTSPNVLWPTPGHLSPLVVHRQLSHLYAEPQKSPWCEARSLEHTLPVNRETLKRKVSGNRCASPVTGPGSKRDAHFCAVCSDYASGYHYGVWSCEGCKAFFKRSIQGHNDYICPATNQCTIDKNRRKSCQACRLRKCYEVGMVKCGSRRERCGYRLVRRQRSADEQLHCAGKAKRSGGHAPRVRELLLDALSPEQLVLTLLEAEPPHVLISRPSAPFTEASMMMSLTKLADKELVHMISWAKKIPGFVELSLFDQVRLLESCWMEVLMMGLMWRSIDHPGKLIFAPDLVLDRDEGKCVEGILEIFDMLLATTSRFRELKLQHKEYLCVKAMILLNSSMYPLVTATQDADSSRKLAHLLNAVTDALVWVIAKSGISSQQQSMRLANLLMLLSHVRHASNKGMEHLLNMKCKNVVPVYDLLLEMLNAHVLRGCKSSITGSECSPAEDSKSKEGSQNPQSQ
Androgen receptor (Homo sapiens), sequence (P10275 whole entry, looked up): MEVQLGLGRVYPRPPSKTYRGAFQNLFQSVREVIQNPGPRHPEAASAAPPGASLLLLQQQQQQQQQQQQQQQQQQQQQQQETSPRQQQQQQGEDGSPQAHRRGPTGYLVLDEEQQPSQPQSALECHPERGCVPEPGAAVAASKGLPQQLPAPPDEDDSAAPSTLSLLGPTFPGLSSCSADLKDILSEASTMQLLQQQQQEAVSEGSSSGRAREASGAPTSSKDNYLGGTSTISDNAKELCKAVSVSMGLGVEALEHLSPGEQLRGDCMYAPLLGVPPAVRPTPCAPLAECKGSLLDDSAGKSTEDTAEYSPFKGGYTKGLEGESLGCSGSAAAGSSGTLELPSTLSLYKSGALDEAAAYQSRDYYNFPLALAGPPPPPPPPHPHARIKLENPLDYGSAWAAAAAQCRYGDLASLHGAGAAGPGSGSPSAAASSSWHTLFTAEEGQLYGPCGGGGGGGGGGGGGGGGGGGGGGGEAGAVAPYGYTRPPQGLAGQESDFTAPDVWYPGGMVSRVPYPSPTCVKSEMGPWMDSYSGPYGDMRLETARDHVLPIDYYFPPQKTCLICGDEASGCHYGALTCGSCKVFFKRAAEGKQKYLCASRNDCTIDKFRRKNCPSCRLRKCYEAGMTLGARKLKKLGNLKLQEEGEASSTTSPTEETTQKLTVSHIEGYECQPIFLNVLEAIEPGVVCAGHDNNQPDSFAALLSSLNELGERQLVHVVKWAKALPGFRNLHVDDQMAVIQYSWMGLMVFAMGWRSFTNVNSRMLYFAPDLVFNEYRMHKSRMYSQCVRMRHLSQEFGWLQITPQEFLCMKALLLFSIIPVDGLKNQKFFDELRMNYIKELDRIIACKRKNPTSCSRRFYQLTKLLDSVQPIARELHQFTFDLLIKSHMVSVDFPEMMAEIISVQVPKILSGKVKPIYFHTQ

For the molecule `ClC1=C(Cl)C(Cl)(Cl)C(Cl)=C1Cl`, the Potency result in assay [1], in assay [2], in assay [3], in assay [4], in assay [5] and in assay [7] was “inactive” each time. In addition, the Potency result in [8], in assay [10], in assay [11], in assay [12], in [14] and in assay [15] was “inactive” throughout. Besides, the Potency result in [16] was “inactive”. In addition, the call in assay [6], in assay [9], in [17] and in assay [18] was inactive. The Potency in assay [13] was 43.3 µM (active).
For the molecule `OCC1CCCO1` (configuration not stated), the Potency result in assay [1], in assay [2], in assay [3], in assay [4], in assay [5] and in assay [7] was “inactive” throughout. In addition, the Potency entry in assay [8], in [10], in [11], in assay [12], in assay [14] and in [15] was “inactive” throughout. Also, the Potency entry in assay [16] was “inactive”. Also, the result in assay [19], in [6] and in [9] was inactive.
Regarding `CCCCCC/C=C/CCCCCCCC(=O)O`, the Potency result in assay [1], in assay [2], in assay [3], in assay [4], in assay [5] and in assay [7] was “inactive” in each case. Also, the Potency result in assay [8], in [10], in assay [11], in [12], in assay [13] and in [14] was “inactive” each time. In addition, the Potency entry in assay [15] and in assay [16] was “inactive” each time. Moreover, the outcome in [6], in [9], in [17] and in assay [18] was inactive.
Consider `O=C(Cl)c1c(Cl)c(Cl)c(C(=O)Cl)c(Cl)c1Cl`, for which the Potency entry in [1], in assay [2], in [3], in [4], in [5] and in [7] was “inactive” each time. Moreover, the Potency result in [8], in assay [10], in assay [11], in assay [12], in assay [13] and in [14] was “inactive” throughout. Besides, the Potency entry in [15] and in [16] was “inactive” each time. The result in assay [6] and in assay [9] was inactive.
For `NC(=O)/N=N/C(N)=O`, the Potency result in assay [1], in [2], in [3], in [4], in assay [5] and in assay [7] was “inactive” each time. Moreover, the Potency entry in assay [8], in assay [10], in assay [11], in assay [12], in assay [13] and in assay [14] was “inactive” each time. Besides, the Potency entry in [15] and in assay [16] was “inactive” in each case. Also, the molecule was called inactive in assay [6] and in [9].
Turning to `CCC(C)C=O` (configuration not stated), the Potency entry in [1], in assay [2], in [3], in assay [4], in assay [5] and in [7] was “inactive” throughout. The Potency entry in [8], in [10], in assay [12], in [14] and in [15] was “inactive” each time. For the same molecule, the call in [6], in assay [9], in [17] and in assay [18] was inactive. The Potency is 4.32 µM (active) and inactive in assay [11]; 1.09 µM (active) and inactive in assay [16].
Regarding `CN(CCOc1ccc(CC2SC(=O)NC2=O)cc1)c1ccccn1` (configuration not stated), the Potency entry in assay [1], in [2], in assay [3], in assay [4], in assay [7] and in assay [8] was “inactive” each time. The Potency result in assay [10], in [11], in assay [12], in assay [13], in [15] and in assay [16] was “inactive” each time. In addition, the molecule was classed as inactive in [20], in assay [6], in assay [9], in assay [17] and in assay [18]. Moreover, the Potency in assay [5] is 30.5 µM (active) and inactive.
As for `O=[N+]([O-])C(CO)(CO)CO`, the Potency entry in [1], in [2], in assay [3], in [4], in assay [5] and in [11] was “inactive” throughout. The Potency result in assay [12], in assay [13], in [14], in assay [15] and in assay [16] was “inactive” in each case. In addition, the molecule was classed as inactive in [6], in [9], in assay [17] and in assay [18]. Besides, the Potency in assay [7] is 30.2 µM (active) and 48.6 µM (active); in assay [8], 214 nM (active) and inactive; in [10], 0.151 µM (active).
